# D2 ag-1 – Beta-Arrestin HTS for Positive Allosteric Modulators of the Human D2 Dopamine Receptor: Agonists | D(2) dopamine receptor (Homo sapiens), P14416 | DiscoveRx PathHunter D2 beta-arrestin, luminescence, 90 min; 100% = 57 uM dopamine signal | activation, % (no concentration beside the values) | 360,000 tested, 0.084% active; in the data active means activation above about 40%; inconclusive means between about 15% and that limit
# Target sequence (P14416 whole entry, looked up): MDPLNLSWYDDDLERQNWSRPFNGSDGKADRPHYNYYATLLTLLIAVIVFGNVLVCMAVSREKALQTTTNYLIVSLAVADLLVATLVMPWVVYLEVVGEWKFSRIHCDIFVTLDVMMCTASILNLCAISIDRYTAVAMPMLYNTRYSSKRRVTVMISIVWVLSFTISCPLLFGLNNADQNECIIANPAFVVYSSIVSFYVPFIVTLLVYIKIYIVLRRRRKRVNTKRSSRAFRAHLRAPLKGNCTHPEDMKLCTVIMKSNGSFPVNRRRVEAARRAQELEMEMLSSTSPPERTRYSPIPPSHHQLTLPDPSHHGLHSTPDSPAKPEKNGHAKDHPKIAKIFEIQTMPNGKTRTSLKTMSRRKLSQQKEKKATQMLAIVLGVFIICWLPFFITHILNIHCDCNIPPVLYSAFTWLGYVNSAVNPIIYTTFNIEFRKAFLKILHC
#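 DiscoveRx PathHunter D2 beta-arrestin cells (2,100/well) attached overnight, then compound-stimulated 90 min at 37 C in HBSS/10 mM HEPES/0.1% Tween-20 buffer; beta-galactosidase complementation read by luminescence after 1 h at ambient temperature. Dopamine 57 uM final (EC100) as control.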
# D2 PAM-1 – HTS Assay for Positive Allosteric Modulators of the Human D2 Dopamine Receptor: Primary Screen for Potentiators | 340,000 tested, 0.34% active | D(2) dopamine receptor (Homo sapiens), P14416 | AID 485347, 2010 | potentiation, % at 10 µM | HEK293 T-REx D2, calcium flux, EC20 dopamine potentiation;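 active means potentiation over 3 SD above the plate norm, cut at about 30% in these data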
#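 Potentiation of an EC20 dopamine calcium response is measured in a force-coupled, tetracycline-inducible Hek293 Trex D2 line. Compound-only kinetic reads over 180 s flag agonists before dopamine addition.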
# D2 PAM-2 – Beta-Arrestin HTS for Positive Allosteric Modulators of the Human D2 Dopamine Receptor: Potentiators; D(2) dopamine receptor (Homo sapiens), P14416; DiscoveRx D2 beta-arrestin cells, luminescence, 90 min; 100% = 57 uM dopamine signal; potentiation, % (test concentration not listed); 360,000 tested, 0.23% active; AID 624464, 2012; in the data active means potentiation above about 50%; inconclusive means mostly about 30% to 49%
#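 PathHunter beta-arrestin assay in DiscoveRx D2 cells. Compounds were added with an EC20 of dopamine (50 nM final) for 90 min at 37 deg C. Luminescence was read 1 h after detection reagent, with 57 uM dopamine as the EC100 control.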
# D2 antagonist – HTS Assay for Allosteric Antagonists of the Human D2 Dopamine Receptor: Primary Screen for Antagonists; D(2) dopamine receptor (Homo sapiens), P14416; 340,000 tested, 2% active; AID 485344, 2010; HEK293 TREx D2 cells, calcium flux, dopamine EC80; inhibition, % at 10 µM; in the data active means inhibition above about 30%; inactive means below that, where a call was filed
#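 Inhibition of EC80 dopamine-driven calcium flux, recorded kinetically, defines activity here; cells are a tetracycline-induced HEK293 T-REx line expressing force-coupled D2.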
# D2 ag-2 – HTS Assay for Allosteric Agonists of the Human D2 Dopamine Receptor: Primary Screen for Agonists; HEK293 T-REx D2 cells, calcium flux agonist mode; activation, % at 2 µM; 340,000 tested, 0.53% active; AID 485358, 2010;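 active means activation over 3 SD above normal in the single-dose calcium agonist read, cut at about 30% in these data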
#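 Tetracycline-induced HEK293 T-REx cells with force-coupled D2 receptor, plated overnight at 30 C, loaded with no-wash calcium dye. After a 10 s baseline, compound was pin-added and calcium flux read kinetically for 180 s; calcium rises flagged agonists.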
# Numbers stand for hits; - = inactive; ? = inconclusive; . = no result given; ! = not confirmed by another sample. Compounds with a hit are over-represented: about 2.4% of the library has one in this group of screens.
SMILES,D2 ag-1,D2 PAM-1,D2 PAM-2,D2 antagonist,D2 ag-2
COc1ccccc1NC(=O)N1CCCC1,-,-,-,33.1,-
Cc1ccc(C2CC(=O)Nc3cc4c(cc32)OCCO4)cc1Br (stereo not drawn),.,-,.,.,-
CN1CCN(c2nc(-c3ccccc3)ncc2S(=O)(=O)c2ccccc2)CC1,-,-,-,54,-
O=C(CN1CCCC1)Nc1cc(C(F)(F)F)ccc1Cl,-,-,-,81.9,-
CC1Cn2c(C(=O)NCCc3ccc(Cl)cc3)cc3cccc(c32)S1 (stereo not drawn),.,-,.,.,-
O=C(c1ccccc1)c1ccc(Cn2cc(CCCO)nn2)cc1,-,-,-,-,-
COc1ccc(CN2CCc3ccccc3C2)c(OC)c1,-,-,-,-,-
CCC(C)NS(=O)(=O)c1ccc(NC(=O)c2ccc([N+](=O)[O-])cc2Cl)cc1 (stereo not drawn),-,-,-,37.3,-
CCc1cccc(C)c1NC(=O)CN1C(=O)C2(SCC(=O)N2c2cc(C)cc(C)c2)c2ccccc21 (stereo not drawn),.,-,.,.,.
O=C1C(=O)N(Cc2cccnc2)C(c2cccc([N+](=O)[O-])c2)/C1=C(\O)c1ccc2c(c1)OCCO2 (stereo not drawn),-,-,-,-,-
O=C(N/N=C/c1cccc2ccccc12)c1cc2ccccc2o1,-,-,-,52,-
O=[N+]([O-])c1cc(-c2nc(-c3ccccc3)no2)ccc1NCc1cccnc1,.,-,.,.,-
CC(=O)c1ccc(NC(=O)C(Cc2ccccc2)NS(=O)(=O)c2ccc3c(c2)CCC(=O)N3)cc1 (stereo not drawn),.,-,.,.,-
O=C(CCCCn1c(=O)c2ccccc2n(Cc2cccc(F)c2)c1=O)NCc1ccc2c(c1)OCO2,.,-,.,.,-
O=C1CCCCCC1C1(O)C(=O)Nc2ccccc21 (stereo not drawn),-,42.4,-,-,-
COc1ccc2nc(SCC(C)=O)c(C#N)cc2c1,-,-,-,-,-
Cc1ccc(NC(=O)CCCN2C(=O)COc3ccc(C)cc32)c(Cl)c1,.,-,.,.,-
Cc1cc(N2CC(=O)N(CCc3ccccc3)C(=O)C2)n2ncnc2n1,-,-,-,32,-
CCc1ccccc1Nc1nn2c(=O)c3ccc(C(=O)NCc4cccs4)cc3nc2s1,.,-,.,.,-
O=C(NC(=O)N1CCN(c2cccc(Cl)c2)CC1)c1ccccc1,-,-,-,-,-
CN(C)CCNc1ncnc2c1sc1nc(N3CCCC3)c3c(c12)CC(C)(C)OC3,-,-,-,-,-
CC(C)C(=O)Nc1sc2c(c1C(N)=O)CCN(Cc1ccccc1)C2,-,-,-,-,-
O=[N+]([O-])c1cc2c(cc1CN1CCN(c3ccccc3F)CC1)OCO2,-,-,-,-,-
O=C(NC1CC2CCCC(C1)N2Cc1ccccc1)c1ccc([N+](=O)[O-])cc1 (stereo not drawn),-,-,-,87,-
Cc1cccc(CNC(=O)c2sc3ncnc(N(C)C4CCCCC4)c3c2C)c1,.,-,.,.,-
SMILES,D2 ag-1,D2 PAM-1,D2 PAM-2,D2 antagonist,D2 ag-2
O=C(CSc1nnc(-c2cccnc2)n1Cc1ccccc1)NCc1ccccc1,-,-,-,35,-
CC1CCN(CCOc2ccc(OCc3ccccc3)cc2)CC1,-,-,-,31,-
CC1CCC(NC(=O)CN2CCC(n3nnc4cc(F)ccc43)CC2)CC1 (stereo not drawn),-,-,-,41,-
Cc1ccc(N(C)C(=O)C2CCN(S(=O)(=O)c3cn(C)cn3)CC2)cc1,.,-,.,.,-
O=S(=O)(c1ccccc1)N1CCN(CC2CC3C=CC2C3)CC1 (stereo not drawn),-,-,-,-,-
C=Cc1ccc(CSc2nc(-c3ccc(OC)cc3)nc3c2Cc2c(CO)cnc(C)c2O3)cc1,.,-,.,.,-
CCCCn1c(CCC)nc([N+](=O)[O-])c1Sc1ccc(Cl)cn1,-,-,-,40.2,-
O=S(=O)(c1ccc(Cl)cc1)n1ccc2cccnc21,-,38,-,-,-
CC(C)(C)c1ccc(Oc2ccc(NC(=O)c3cccs3)cn2)cc1,-,31,-,-,-
COc1cc([N+](=O)[O-])ccc1NC(=O)CCN1C(=O)C2C3CCC(C3)C2C1=O (stereo not drawn),-,.,-,.,.
CCOc1ccccc1CNC(=O)C1CCN(Cc2cc3ccccc3n2Cc2ccccc2)CC1,.,-,.,.,-
COc1ccc(CCNC(=O)c2cn(C)c3ccc(S(=O)(=O)N4CCOCC4)cc3c2=O)cc1OC,-,-,-,40,-
CC1Cc2cc(S(=O)(=O)CCC(=O)Nc3ccc(OC(F)(F)F)cc3)ccc2N1C(=O)C1CC1 (stereo not drawn),.,-,.,.,-
COc1ccc(COc2ccc(S(=O)(=O)N3CCCC3)cc2C(N)=O)cc1F,-,30,-,-,-
Cc1ccc(NC(=O)CCn2c(=O)[nH]c3ccsc3c2=O)cc1,-,-,-,-,-
CCOc1ccc(CCNC(=O)c2cn(CC)c3ccc(S(=O)(=O)N4CCc5ccccc5C4)cc3c2=O)cc1OCC,.,-,.,.,-
CC(Sc1nccn1C)C(=O)Nc1ccc(Cl)cn1 (stereo not drawn),-,-,-,49,-
CC(=O)N1CCN(C(=O)c2cccc(S(=O)(=O)Nc3c(C)n(C)n(-c4ccccc4)c3=O)c2)CC1,-,-,-,51.1,-
CCc1ccc(S(=O)(=O)c2nnn3c2nc(NC2CCCCCC2)c2sccc23)cc1,.,-,.,.,-
Clc1ccc2c(c1)C(N1CCNCC1)=Nc1ccccc1O2,-,-,-,75.9,-
Cc1ccc2oc(=O)cc(CN3CCN(Cc4ccccc4)CC3)c2c1,-,-,-,51.9,-
NC(=O)c1ccccc1NC(=O)CN1CCOCC1,-,-,-,31.4,-
CCc1cccc(NC(=O)C(CC)n2nc(C)c3sc4ccccc4c3c2=O)c1 (stereo not drawn),.,-,.,.,-
CN(C(=O)CS(=O)(=O)Cc1ccccc1Cl)c1ccccc1,-,-,-,-,-
N/C(=N\OS(=O)(=O)c1ccc(Br)cc1)c1ccncc1,?,-,95,-,-
CC(=O)N1CCC(N(Cc2ccc(C)o2)C(=O)Nc2cccc(C(F)(F)F)c2)CC1,.,-,.,.,-

# Screening results as filed in PubChem BioAssay.
